Unmarked numbers belong to inactive results. No rule for the calls is given here.
molecular target: Pantothenate synthetase (Mycobacterium tuberculosis (strain ATCC 25618 / H37Rv)) (UniProt P9WIL5); assay: Coupled enzyme confirmation of inhibitors against recombinant Mtb PanC (AID 375); details: coupled enzyme assay; at 10 µM, hits give high values;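 also: 0% = full reaction with vehicle and 100% = no enzyme background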
Sequence (P9WIL5 whole entry, looked up): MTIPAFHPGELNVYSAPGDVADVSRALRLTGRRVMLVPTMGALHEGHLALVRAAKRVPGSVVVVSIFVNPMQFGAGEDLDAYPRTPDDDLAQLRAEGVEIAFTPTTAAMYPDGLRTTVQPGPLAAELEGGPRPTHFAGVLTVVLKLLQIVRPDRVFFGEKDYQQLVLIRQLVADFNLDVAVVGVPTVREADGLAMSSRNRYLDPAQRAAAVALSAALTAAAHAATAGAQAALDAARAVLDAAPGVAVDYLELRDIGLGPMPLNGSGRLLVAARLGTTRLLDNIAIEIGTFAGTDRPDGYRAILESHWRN

Question: How did the inhibition turn out when `Cc1cccc(NC(=O)c2cc3n(n2)C(C(F)(F)F)CC(c2ccc4c(c2)OCO4)N3)c1` (stereo not given) was run?
Answer: The inhibition was 4%.

Question: Which inhibition does the source give for `CCOc1cc(C(=O)N2CCN(c3ccccc3)CC2)cc(OCC)c1OCC` here?
Answer: The inhibition was 3%.

Question: `N#Cc1ccc(-c2csc(NC(=O)C3CC3)n2)cc1` was tested. Which inhibition did it give?
Answer: Its inhibition is 0%.

Question: `O=C1CCNc2cc3ccccc3cc21` was tested. Which inhibition did it give?
Answer: The inhibition was 3%.

Question: `Cc1cnn(Cc2ccccc2)c1N` was tested. Which inhibition did it give?
Answer: Its inhibition is 3%.

Question: With `Cc1nnc(N2C(=O)C(O)=C(C(=O)c3ccco3)C2c2ccc(F)cc2)s1` (stereo not given) as the compound, how does the inhibition read?
Answer: Its inhibition is 0%.

Question: With `COC(=O)CSc1nc2ncc(Cl)cc2[nH]1` as the compound, how does the inhibition read?
Answer: Its inhibition is 1%.

Question: With `Clc1c(CSc2nc3ccccc3o2)nc2sccn12` as the compound, how does the inhibition read?
Answer: Its inhibition is 1%.

Question: For `O=C1NC(=O)C(c2ccccc2)(c2ccccc2)N1`, which inhibition is on record?
Answer: Its inhibition is 0%.

Question: `CCOC(=O)C1CCCN(c2c(N3CCN(c4ccccn4)CC3)c(=O)c2=O)C1` (stereo not given) was tested. Which inhibition did it give?
Answer: The inhibition was 2%.

Question: `CCOC(=O)C1CCCN(S(=O)(=O)c2cccs2)C1` (stereo not given) was tested. Which inhibition did it give?
Answer: The inhibition was 6%.

Question: Which inhibition does the source give for `CCn1nnc(NC(=O)c2ccc(-c3ccc(Cl)cc3)o2)n1` here?
Answer: The inhibition was 2%.

Question: Which inhibition does the source give for `O=C(c1ccc(Cl)cc1)N(Cc1cccs1)C1CCS(=O)(=O)C1` (stereo not given) here?
Answer: The inhibition was 0%.

Question: Which inhibition does the source give for `Nc1ncnc(Nc2ccccc2C(F)(F)F)n1` here?
Answer: The inhibition was 0%.

Question: Which inhibition does the source give for `CCCC1c2ccc(C)n2CCN1C(=O)Nc1ccccc1Cl` (stereo not given) here?
Answer: The inhibition was 1%.

Question: How did the inhibition turn out when `Cc1ccc(-n2nc(C(=O)N3CCN(C)CC3)c3c4ccccc4n(C)c3c2=O)cc1` was run?
Answer: Its inhibition is 0%.

Question: For `Cc1ccc(NC(=O)CSc2nnc(-c3ccc(S(=O)(=O)N4CCOCC4)cc3)n2C)cc1`, which inhibition is on record?
Answer: Its inhibition is 1%.

Question: How did the inhibition turn out when `COc1cccc2c(=O)c3c(cnn3C)n(C)c12` was run?
Answer: Its inhibition is 0%.

Question: With `O=C(Nc1ccccc1C(=O)N1CCOCC1)c1ccncc1` as the compound, how does the inhibition read?
Answer: Its inhibition is 0%.

Question: For `O=C(CSc1nnc(-c2ccccc2)o1)NC1CCCCC1`, which inhibition is on record?
Answer: Its inhibition is 0%.

Question: Which inhibition does the source give for `O=C1CSC(c2cn(-c3ccccc3)nc2-c2cccs2)N1CC1CCCO1` (stereo not given) here?
Answer: The inhibition was 2%.

Question: `COC(=O)C1=C(C)N(Cc2ccco2)C(=O)C1` was tested. Which inhibition did it give?
Answer: The inhibition was 0%.

Question: With `CC(=O)Nc1nc(=S)ss1` as the compound, how does the inhibition read?
Answer: Its inhibition is 6%.

Question: How did the inhibition turn out when `O=C(NCc1cccnc1)c1cn(CCc2ccccc2)nn1` was run?
Answer: Its inhibition is 0%.

Question: With `CCC(=O)N(Cc1ccco1)c1nc(-c2cc(OC)ccc2OC)cs1` as the compound, how does the inhibition read?
Answer: Its inhibition is 0%.

Question: With `COC(=O)c1cc(=O)nc2sc(-c3cccs3)nn12` as the compound, how does the inhibition read?
Answer: The inhibition was 8%.

Question: `O=C(Oc1ccc(Cl)cc1N1C(=O)CCC1=O)c1ccco1` was tested. Which inhibition did it give?
Answer: Its inhibition is 6%.

Question: With `Cc1cccc(NC(=O)CCCCCN2C(=O)c3ccccc3C2=O)n1` as the compound, how does the inhibition read?
Answer: Its inhibition is 0%.

Question: How did the inhibition turn out when `Nc1cccc2c1C(=O)N(c1ccccc1)C2=O` was run?
Answer: Its inhibition is 0%.

Question: With `CCNc1nc(NC(C)C)nc(N(C#N)CCOc2ccc(Cl)cc2Cl)n1` as the compound, how does the inhibition read?
Answer: The inhibition was 7%.

Question: `CC(=O)C1=C(O)C(=O)N(Cc2cccnc2)C1c1ccccc1` (stereo not given) was tested. Which inhibition did it give?
Answer: The inhibition was 3%.

Question: `Cc1cc(Cl)c(S(=O)(=O)Nc2ccc3c(c2)OCCO3)cc1OCC(N)=O` was tested. Which inhibition did it give?
Answer: Its inhibition is 0%.

Question: `N#CC1=C(N)SC(N)=C(C#N)C1CCc1ccccc1` was tested. Which inhibition did it give?
Answer: The inhibition was 8%.

Question: `CCCNC(=O)N1CCN(S(=O)(=O)c2ccc(C)c(C)c2)CC1` was tested. Which inhibition did it give?
Answer: The inhibition was 4%.

Question: With `COc1ccccc1N1CCN(c2cc(N3CCCC3)nc(C)n2)CC1` as the compound, how does the inhibition read?
Answer: Its inhibition is 0%.

Question: With `COc1cccc(-c2cc(C(=O)N3CCCc4ccccc43)no2)c1` as the compound, how does the inhibition read?
Answer: Its inhibition is 0%.

Question: Which inhibition does the source give for `COCC(=O)NC(c1ccccc1)c1ccccc1` here?
Answer: Its inhibition is 7%.

Question: Which inhibition does the source give for `O=C(C1CC1(c1ccccc1)c1ccccc1)N1CCOCC1` (stereo not given) here?
Answer: The inhibition was 0%.

Question: How did the inhibition turn out when `O=c1c2ccccc2c(C=Nc2ccc(Cl)cn2)c(O)n1-c1cc(Cl)ccc1N1CCOCC1` was run?
Answer: Its inhibition is 4%.

Question: Which inhibition does the source give for `Cc1csc(NC(=O)c2cccc(S(=O)(=O)N3CCCCC3)c2)n1` here?
Answer: The inhibition was 0%.
